Screen size: about 5,500 compounds; about 2,000 (36%) were called active. About 18% were inconclusive and are not listed. Cut-off read from the data, not from the text of the source: active = normalized growth mostly below about 0.91 (no sharp cut-off); inconclusive = no clear call, values can overlap the other calls; inactive = mostly above about 0.92. The list shows a part of the results. Where a SMILES comes first, the peptide text is derived from it. Side-chain parts run from the residue outwards. [ ]: non-standard residue; d: D form. The star is where a group is joined. X1 = CCC(C)C(N)C1=NC(C(=O)*)CS1; Orn = NCCC[CH](N)C(=O)O
Experiment: chemical genetic growth profiling, strain panel (AID 1159580);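 note: tested at 20 µM; growth read once vehicle control cultures reached saturation at 30 °C; 1 = growth at the plate median or of vehicle wells; lower values mean less growth of the strain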
Conditions: growth OD

Measured: normalized growth

CCC(C)C(N)C1=NC(C(=O)NC(CC(C)C)C(=O)NC(CCC(=O)O)C(=O)NC(C(=O)NCCCCC2NC(=O)C(CC(N)=O)NC(=O)C(CC(=O)O)NC(=O)C(Cc3cnc[nH]3)NC(=O)C(Cc3ccccc3)NC(=O)C(C(C)CC)NC(=O)C(CCCN)NC2=O)C(C)CC)CS1 (stereo not drawn) (cyclo(DNK([Ile-Glu-Leu-X1])[Orn]IFH); configuration not given here)
inactive: S. cerevisiae deletion strains, locus YJR075W, strain HOC1, stronger effect = lower value 0.986 | S. cerevisiae deletion strains, locus YKL009W, strain mrt4, stronger effect = lower value 0.974 | S. cerevisiae deletion strains, locus YKL068W, stronger effect = lower value 0.995 | S. cerevisiae deletion strains, locus YKL085W, strain MDH1 (second series), stronger effect = lower value 0.966 | S. cerevisiae deletion strains, locus YKL085W, strain MDH1, stronger effect = lower value 0.966 | S. cerevisiae deletion strains, locus YKL160W, strain elf1, stronger effect = lower value 1.02 | S. cerevisiae deletion strains, locus YKL190W, strain CNB1, stronger effect = lower value 0.996 | S. cerevisiae deletion strains, locus YKR001C, strain vps1, stronger effect = lower value 1.01 | S. cerevisiae deletion strains, locus YKR026C, strain gcn3, stronger effect = lower value 1.05 | S. cerevisiae deletion strains, locus YKR091W, strain srl3, stronger effect = lower value 0.973 | S. cerevisiae deletion strains, locus YLL001W, strain dnm1, stronger effect = lower value 1.04 | S. cerevisiae deletion strains, locus YLL026W, stronger effect = lower value 1.01 | S. cerevisiae deletion strains, locus YLL041C, strain sdh2, stronger effect = lower value 1.01 | S. cerevisiae deletion strains, locus YLR027C, strain aat2, stronger effect = lower value 1.01 | S. cerevisiae deletion strains, locus YLR039C, strain RIC1, stronger effect = lower value 1.06 | S. cerevisiae deletion strains, locus YLR058C, strain SHM2, stronger effect = lower value 0.994 | S. cerevisiae deletion strains, locus YLR102C, strain apc9, stronger effect = lower value 1.01 | S. cerevisiae deletion strains, locus YLR113W, strain HOG1, stronger effect = lower value 1.05 | S. cerevisiae deletion strains, locus YLR221C, strain rsa3, stronger effect = lower value 1.01 | S. cerevisiae deletion strains, locus YLR258W, strain gsy2, stronger effect = lower value 0.993 | S. cerevisiae deletion strains, locus YLR262C, strain YPT6 (second series), stronger effect = lower value 1.01 | S. cerevisiae deletion strains, locus YLR262C, strain YPT6, stronger effect = lower value 1.02 | S. cerevisiae deletion strains, locus YLR268W, strain sec22, stronger effect = lower value 1.02 | S. cerevisiae deletion strains, locus YLR320W, strain mms22, stronger effect = lower value 0.982 | S. cerevisiae deletion strains, locus YLR330W, strain CHS5, stronger effect = lower value 1.01 | S. cerevisiae deletion strains, locus YLR342W, strain FKS1 (second series), stronger effect = lower value 1.03 | S. cerevisiae deletion strains, locus YLR342W, strain FKS1, stronger effect = lower value 1.02 | S. cerevisiae deletion strains, locus YLR357W, strain rsc2, stronger effect = lower value 1.07 | S. cerevisiae deletion strains, locus YLR370C, strain arc18, stronger effect = lower value 0.999 | S. cerevisiae deletion strains, locus YLR371W, strain rom2, stronger effect = lower value 1.02 | S. cerevisiae deletion strains, locus YLR384C, strain iki3, stronger effect = lower value 0.993 | S. cerevisiae deletion strains, locus YLR418C, strain cdc73, stronger effect = lower value 0.989 | S. cerevisiae deletion strains, locus YML016C, strain PPZ1, stronger effect = lower value 0.992 | S. cerevisiae deletion strains, locus YML032C, strain rad52, stronger effect = lower value 0.967 | S. cerevisiae deletion strains, locus YML120C, strain ndi1, stronger effect = lower value 0.994 | S. cerevisiae deletion strains, locus YML124C, strain tub3, stronger effect = lower value 0.981 | S. cerevisiae deletion strains, locus YMR058W, strain fet3, stronger effect = lower value 1.02 | S. cerevisiae deletion strains, locus YMR078C, strain ctf18, stronger effect = lower value 0.988 | S. cerevisiae deletion strains, locus YMR125W, strain sto1, stronger effect = lower value 1.02 | S. cerevisiae deletion strains, locus YMR129W, stronger effect = lower value 0.997 | S. cerevisiae deletion strains, locus YMR205C, strain PFK2, stronger effect = lower value 0.998 | S. cerevisiae deletion strains, locus YMR223W, strain ubp8, stronger effect = lower value 1 | S. cerevisiae deletion strains, locus YMR231W, strain pep5, stronger effect = lower value 0.996 | S. cerevisiae deletion strains, locus YMR263W, strain SAP30, stronger effect = lower value 1.01 | S. cerevisiae deletion strains, locus YMR307W, strain GAS1, stronger effect = lower value 0.955 | S. cerevisiae deletion strains, locus YNL067W, strain RPL9B, stronger effect = lower value 1 | S. cerevisiae deletion strains, locus YNL071W, strain lat1, stronger effect = lower value 1 | S. cerevisiae deletion strains, locus YNL128W, strain TEP1, stronger effect = lower value 0.999 | S. cerevisiae deletion strains, locus YNL153C, strain GIM3, stronger effect = lower value 0.992 | S. cerevisiae deletion strains, locus YNL183C, strain NPR1, stronger effect = lower value 0.975 | S. cerevisiae deletion strains, locus YNL209W, strain ssb2, stronger effect = lower value 0.991 | S. cerevisiae deletion strains, locus YNL233W, strain BNI4, stronger effect = lower value 1.01 | S. cerevisiae deletion strains, locus YNL248C, strain rpa49, stronger effect = lower value 0.998 | S. cerevisiae deletion strains, locus YNL250W, strain rad50, stronger effect = lower value 1.01 | S. cerevisiae deletion strains, locus YNL271C, strain bni1, stronger effect = lower value 1.01 | S. cerevisiae deletion strains, locus YNL298W, strain CLA4, stronger effect = lower value 0.966 | S. cerevisiae deletion strains, locus YNL307C, strain MCK1, stronger effect = lower value 1 | S. cerevisiae deletion strains, locus YNL322C, strain KRE1 (second series), stronger effect = lower value 0.994 | S. cerevisiae deletion strains, locus YNR049C, strain mso1, stronger effect = lower value 0.995 | S. cerevisiae deletion strains, locus YNR052C, strain pop2, stronger effect = lower value 0.992 | S. cerevisiae deletion strains, locus YOL006C, strain TOP1, stronger effect = lower value 0.996 | S. cerevisiae deletion strains, locus YOL012C, strain htz1 1.9 | S. cerevisiae deletion strains, locus YOL147C, strain pex11, stronger effect = lower value 0.994 | S. cerevisiae deletion strains, locus YOR001W, strain rrp6, stronger effect = lower value 1.01 | S. cerevisiae deletion strains, locus YOR061W, strain CKA2, stronger effect = lower value 1.01 | S. cerevisiae deletion strains, locus YOR069W, strain VPS5, stronger effect = lower value 1 | S. cerevisiae deletion strains, locus YOR070C, strain gyp1, stronger effect = lower value 1.01 | S. cerevisiae deletion strains, locus YOR080W, strain dia2, stronger effect = lower value 1 | S. cerevisiae deletion strains, locus YOR083W, strain WHI5, stronger effect = lower value 1.04 | S. cerevisiae deletion strains, locus YOR106W, strain vam3, stronger effect = lower value 1.02 | S. cerevisiae deletion strains, locus YOR136W, strain idh2, stronger effect = lower value 1.01 | S. cerevisiae deletion strains, locus YOR144C, strain elg1, stronger effect = lower value 0.999 | S. cerevisiae deletion strains, locus YOR184W, strain ser1, stronger effect = lower value 1.01 | S. cerevisiae deletion strains, locus YOR231W, strain MKK1, stronger effect = lower value 1.03 | S. cerevisiae deletion strains, locus YOR265W, strain rbl2, stronger effect = lower value 1.01 | S. cerevisiae deletion strains, locus YOR270C, strain vph1, stronger effect = lower value 1 | S. cerevisiae deletion strains, locus YOR290C, strain snf2, stronger effect = lower value 0.963 | S. cerevisiae deletion strains, locus YOR316C, strain cot1, stronger effect = lower value 1 | S. cerevisiae deletion strains, locus YPL051W, strain arl3, stronger effect = lower value 1.04 | S. cerevisiae deletion strains, locus YPL078C, strain atp4, stronger effect = lower value 1.02 | S. cerevisiae deletion strains, locus YPL106C, strain sse1, stronger effect = lower value 0.976 | S. cerevisiae deletion strains, locus YPL240C, strain hsp82, stronger effect = lower value 1 | S. cerevisiae deletion strains, locus YPL256C, strain CLN2, stronger effect = lower value 1.02 | S. cerevisiae deletion strains, locus YPR119W, strain clb2, stronger effect = lower value 0.993 | S. cerevisiae deletion strains, locus YPR141C, strain kar3, stronger effect = lower value 0.994 | S. cerevisiae deletion strains, locus YPR163C, strain tif3, stronger effect = lower value 0.995 | S. cerevisiae deletion strains, locus YPR167C, strain met16, stronger effect = lower value 0.993 | S. cerevisiae deletion strains, strain wtn01, stronger effect = lower value 1.03 | S. cerevisiae strains, strain wild type, stronger effect = lower value 0.992
